Assay results: PubChem BioAssay AID1963316 (National Center for Advancing Translational Sciences (NCATS), 2024)
Inconclusive results are not listed. A number with no mark means an inactive call. Active and inactive are the calls of the source. Calls come from the whole dose curve.

Target: Tyrosine-protein kinase ABL1 (Homo sapiens) (UniProt P00519)
Experiment: ABL1 kinase (ABL1-N-HiBiT) SDR gain of signal screen - plus ATP
Settings: purified ABL1-N-HiBiT enzyme, HiBiT luminescence with 50 uM ATP, 30 min; series mostly up to 57.5 µM; signal gain, positive = increase: at the top concentration
Summary of the method: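 Structural-dynamics readout: compound binding alters HiBiT complementation signal of 10 nM ABL1-N-HiBiT in buffer containing 50 uM ATP. After 30 min RT compound exposure, HiBiT detection reagent added 10 min before luminescence imaging; imatinib as positive control.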

Tyrosine-protein kinase ABL1 (Homo sapiens), sequence (P00519 whole entry, looked up): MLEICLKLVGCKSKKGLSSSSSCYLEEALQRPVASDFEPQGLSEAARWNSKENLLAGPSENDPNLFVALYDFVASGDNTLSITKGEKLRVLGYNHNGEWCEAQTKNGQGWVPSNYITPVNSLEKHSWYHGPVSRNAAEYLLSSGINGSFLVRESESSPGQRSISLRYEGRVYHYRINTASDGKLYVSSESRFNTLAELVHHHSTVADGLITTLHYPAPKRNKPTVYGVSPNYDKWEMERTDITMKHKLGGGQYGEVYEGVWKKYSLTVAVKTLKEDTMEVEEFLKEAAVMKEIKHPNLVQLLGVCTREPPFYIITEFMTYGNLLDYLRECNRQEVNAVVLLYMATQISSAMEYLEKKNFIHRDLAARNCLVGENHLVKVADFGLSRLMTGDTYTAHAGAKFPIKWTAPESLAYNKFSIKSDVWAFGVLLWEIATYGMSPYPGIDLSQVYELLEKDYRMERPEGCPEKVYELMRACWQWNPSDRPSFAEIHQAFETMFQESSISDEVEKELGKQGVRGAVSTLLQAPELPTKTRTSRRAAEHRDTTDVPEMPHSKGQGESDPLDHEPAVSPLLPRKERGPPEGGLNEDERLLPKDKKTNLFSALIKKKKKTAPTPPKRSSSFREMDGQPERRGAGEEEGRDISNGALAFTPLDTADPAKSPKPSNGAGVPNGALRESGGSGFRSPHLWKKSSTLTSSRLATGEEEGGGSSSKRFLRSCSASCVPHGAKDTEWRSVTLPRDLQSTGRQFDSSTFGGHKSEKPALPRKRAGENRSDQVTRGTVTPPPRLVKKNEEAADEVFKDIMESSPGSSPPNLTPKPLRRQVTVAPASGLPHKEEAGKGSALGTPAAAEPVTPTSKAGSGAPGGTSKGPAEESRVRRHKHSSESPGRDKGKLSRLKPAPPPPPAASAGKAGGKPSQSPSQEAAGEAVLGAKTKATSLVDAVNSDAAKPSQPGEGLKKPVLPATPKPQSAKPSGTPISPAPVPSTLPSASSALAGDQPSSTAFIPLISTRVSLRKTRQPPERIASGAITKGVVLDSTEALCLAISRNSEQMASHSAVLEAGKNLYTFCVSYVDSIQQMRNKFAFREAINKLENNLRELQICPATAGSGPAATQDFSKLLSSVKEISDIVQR

Structure (SMILES)	Potency	signal gain, positive = increase
O=C(O)C1(Cc2cccc(Nc3nccs3)n2)CCC(Oc2cccc(Cl)c2F)CC1 (stereo not drawn)	1150 nM (active)	
O=C1CCC(N2C(=O)c3ccccc3C2=O)C(=O)N1 (stereo not drawn)		-4.35%
CC(C)CCN1c2nc(Nc3cc(F)c(O)c(F)c3)ncc2N(C)C(=O)C1C (stereo not drawn)		3.93%
Cc1cc(F)ccc1-c1nc(NCCN=C(N)NC#N)nc2c1ccc(=O)n2-c1c(F)cccc1F		-4.79%
CCN1CCN(Cc2ccc(NC(=O)c3ccc(C)c(NC(=O)c4cncc(-c5cccs5)c4)c3)cc2C(F)(F)F)CC1		6.84%
FC(F)(F)c1ccc(/C=C/c2nc(COc3ccc(CCCCn4ccnn4)cc3)co2)cc1		1.31%
COc1cc(N2CCC(N3CCN(C)CC3)CC2)ccc1Nc1ncc(Cl)c(Nc2ccccc2P(C)(C)=O)n1	3150 nM (active)	
Cn1ncc(NC(=O)c2nc(-c3c(F)cccc3F)sc2N)c1N1CC[C@@H](N)[C@H](F)CC1		1.32%
O=c1cc(N2CCOCC2)nc2c3ccccc3ccn12		8.04%
COc1cc(NC(=O)c2cccc(-n3cc(NC(=O)Nc4cccc(C)c4)cn3)c2)cc(OC)c1OC		-0.0246%
COc1cc2ncnc(-n3nc(-c4ccccn4)nc3N)c2cc1OC	891 nM (active)	
Cc1[nH]c2ccccc2c1C1=C(NCCc2ccc(F)cc2)C(=O)N(C)C1=O		-13.3%
O=C(NCCO)c1cccc(-c2cc(Nc3ccc(OC(F)(F)F)cc3)ncn2)c1		-0.296%
CNS(=O)(=O)c1ccc2c(c1)/C(=C/c1[nH]c3c(c1CCCN1CCN(C)CC1)CCCC3)C(=O)N2	1770 nM (active)	
COc1ccc(-n2c(SCC#N)nc3sc4c(c3c2=O)CCCC4)cc1		-1.47%
O=S(=O)(/N=C/c1c(O)ccc2ccccc12)c1cccs1		-2.01%
Cc1cc(O)c2c(c1)C(=O)c1cc(O)cc(O)c1C2=O		-9.42%
O=C(NC1CCNCC1)c1[nH]ncc1NC(=O)c1c(Cl)cccc1Cl		-1.94%
Cc1ccc(NC(=O)c2ccc(CN3CCN(C)CC3)cc2)cc1Nc1nc(-c2cccnc2)cs1		8.88%
O=C1C(c2c(O)[nH]c3ccccc23)=Nc2ccccc21		0.117%
Nc1ncccc1-c1nc2ccc(-c3ccccc3)nc2n1-c1ccc(C2(N)CCC2)cc1		-4.38%
NC1(C(=O)N[C@@H](CCO)c2ccc(Cl)cc2)CCN(c2ncnc3[nH]ccc23)CC1		11.3%
CNC(=O)c1ccccc1Nc1nc(Nc2ccc(N3CCOCC3)cc2OC)ncc1Cl		8.36%
